# Compound activity (PubChem BioAssay)
# GluA2 TARP mod = modulates AMPAR-stargazin complexes | HEK293 GluA2+stargazin, membrane potential dye (FDSS), glutamate EC50; hits were called plate by plate, in both directions | calls only at 30 µM | actives 3.5% (n = 40,000) | AID 1259245;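 active = any of four per-well response measures lying three or more SD from its plate-wide compound average, in either direction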
# GIRK2 activator = GIRK2 channel activators by thallium flux; HEK293 GIRK2/NPY4 cells, thallium flux fluorescence; 34,000 tested, under 10 active; AID 1259324; activation (% efficacy), % for hits at 37.5 µM; P48051;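 active = primary screen hit, no activity in plain HEK293 cells, and in GIRK2-only cells above 5% efficacy rising with concentration; inactive = the rest, including fluorescent compounds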;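 also: efficacy is normalized control-subtracted fluorescence 15 s after thallium addition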
# Target sequence (P48051 whole entry, looked up): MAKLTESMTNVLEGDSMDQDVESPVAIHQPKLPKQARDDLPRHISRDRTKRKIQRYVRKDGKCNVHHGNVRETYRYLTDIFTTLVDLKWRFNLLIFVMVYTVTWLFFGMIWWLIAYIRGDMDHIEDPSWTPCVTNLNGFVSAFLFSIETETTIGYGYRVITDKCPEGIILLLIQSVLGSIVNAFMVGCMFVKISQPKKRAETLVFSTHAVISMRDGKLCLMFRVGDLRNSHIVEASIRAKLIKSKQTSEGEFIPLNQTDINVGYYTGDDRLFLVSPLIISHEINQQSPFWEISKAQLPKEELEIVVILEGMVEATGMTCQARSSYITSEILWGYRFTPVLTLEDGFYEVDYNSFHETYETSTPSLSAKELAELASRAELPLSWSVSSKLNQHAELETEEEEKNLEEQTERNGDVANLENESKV
# The depositor's hits bear a star; i = inactive; · = no result given; + = active, no number; ! = not confirmed by another sample. Only a selection was taken, and hits are over-represented in it overall.
SMILES,GluA2 TARP mod,GIRK2 activator
Cc1ccc(-c2ccc(N3CCN(C(=O)Cc4cccs4)CC3)nn2)cc1,i,i
CC(C)(C)OC(=O)N1CCC(Cn2c(C(F)(F)F)nc3ccccc32)CC1,+,i
Cn1c(=O)[nH]c(=O)c2c1nc(N1CCNCC1)n2CC(O)COc1ccc(Cl)cc1 (centres undefined),+,·
O=C(Nc1ccc(F)c(Cl)c1)N1CCC2(CC1)NC(=O)N(CCc1ccccc1)C2=O,+,i
CCc1nc2ccccc2n1Cc1ccccc1OC,i,i
COc1ccc(S(=O)(=O)Nc2ccc3c(c2)N(C(=O)C2CC2)CC3)cc1,i,i
Cn1c(=O)c2c(SCC(=O)NCCc3ccccc3)ccnc2n(C)c1=O,i,i
CCc1c(C#N)c(SCC(=O)NCc2ccc3c(c2)OCO3)nc2c1C(=O)CC(C)(C)C2,+,i
COC(=O)c1c2c(nc3c1c(-c1ccco1)nn3C1CCS(=O)(=O)C1)CCC2 (centres undefined),·,i
CN(C)S(=O)(=O)c1ccc(C(=O)Nc2nnc(-c3ccc(Br)s3)o2)cc1,i,i
COCCCNC(=O)C(=O)Nc1c2c(nn1-c1ccc(Cl)cc1)CS(=O)(=O)C2,i,·
O=C(c1cc2ccccc2oc1=O)N1CCC(Cn2cnc3ccccc32)CC1,i,i
COc1ccc2nc(-c3cccc(NC(=O)c4c(F)cccc4F)c3)cn2n1,i,i
COc1ccc(C(=O)Nc2ccc3c(c2)CCCN3C(C)=O)cc1OC,i,·
Cn1c(=O)c2cc(C(=O)NCC(O)CO)sc2n(C)c1=O (centres undefined),i,i
O=C(Nc1ccc(-n2cnnn2)cc1)C1COCC(=O)N1Cc1ccccc1 (centres undefined),i,i
COc1cc(C)c(C)cc1S(=O)(=O)Nc1ccc(C(=O)O)cc1,i,i
CCc1nc2sc(C(c3ccccc3Cl)N3CCCC3)c(O)n2n1 (centres undefined),i,i
N#Cc1ccc(C(=O)N(Cc2ccncc2)c2nc3c(F)cccc3s2)cc1,+,i
COc1cccc(C(CNC(=O)COc2ccc(C)cc2)N2CCOCC2)c1 (centres undefined),i,·
CCc1ccc(Oc2cc(N3CCC(C(=O)NCc4ccc(F)c(Cl)c4)CC3)ncn2)cc1,+,i
COc1ccc(CNC(=O)C(=O)Nc2ccc(NC(C)=O)cc2)cc1,i,i
CCc1cc2c(=O)c(-c3ccc4c(c3)OCCO4)c(C)oc2cc1OC(=O)N1CCOCC1,i,·
Cc1cccc(NC2SC(=O)N(C(C)C)C2=O)c1 (centres undefined),i,i
CCOC(=O)CCC(=O)Nc1cccc(-c2cnc3n2CCC3)c1,+,i
SMILES,GluA2 TARP mod,GIRK2 activator
CCCCS(=O)(=O)N1CCN(c2ccc(-n3nc(C)c(C)c3C)nn2)CC1,i,i
Cc1cc(N(C)C)nc(Nc2ccc(NC(=O)c3ccc4c(c3)OCO4)cc2)n1,+,·
COc1ccc(C2NC(=O)NC(C)=C2C(=O)OCc2ccccc2)c(OC)c1 (centres undefined),+,·
COc1ccc(N2CCN(C(c3cccs3)C(C)NS(=O)(=O)c3ccc(Cl)cc3)CC2)cc1 (centres undefined),+,·
CCOC(=O)CN1CCN(c2nc3c(c(=O)[nH]c(=O)n3C)n2CCc2ccccc2)CC1,+,·
CCN(Cc1ccccc1)C(=O)C(=O)c1c[nH]c2ccccc12,+,·
Cc1ccc(C(CNC(=O)c2cccs2)N2CCOCC2)cc1 (centres undefined),i,i
Cc1ccc(N2CCN(C(=O)/C=C/c3ccccc3)CC2)nn1,i,i
COc1ccc(CN2C(=O)C3(OCCCO3)c3ccccc32)cc1OC,i,·
CC(=O)N1CCc2c(sc(NC(=O)c3cc(C)no3)c2C(N)=O)C1,+,i
CCOc1cc(/C=C/c2ccc3cccc(O)c3n2)cc(Br)c1O,i,·
CC1(C)Cc2cccc(OCCCS(=O)(=O)NCc3cccnc3)c2O1,·,i
COc1ccc(C(=O)Nc2ccc3c(C)cc(=O)[nH]c3c2)cc1OC,·,i
O=C(c1ccc([N+](=O)[O-])o1)N(C(=O)N1CCCCC1)c1ccc(Cl)cc1,+,·
COc1ccc(C(=O)N2CCN(c3cc(-c4ccccc4)[nH]n3)CC2)cc1OC,·,i
COC(=O)Cc1c(C)c2ccc(OCC(=O)c3ccc(-c4ccccc4)cc3)cc2oc1=O,i,·
O=C(Cn1nc(-n2cccn2)ccc1=O)Nc1nccs1,i,i
CCOCCn1c(=O)c2c(nc3n(-c4cc(C)cc(C)c4)c(C)cn23)n(C)c1=O,i,·
Cc1ccc(-c2cc(C(F)F)n3ncc(C(=O)N4CCC(C)CC4)c3n2)cc1,+,·
O=S(=O)(Oc1ccc(Cl)c2cccnc12)N1CCCCC1,i,·
CCC(=O)Nc1ccc(N2CCCCC2=O)c(OC)c1,+,·
C=CCN1CC(c2nc3ccccc3n2Cc2ccc(C)cc2)CC1=O (centres undefined),i,·
CC(C)N(C(=O)C(=O)c1c[nH]c2ccccc12)C(C)C,i,·
Cc1ccc(-c2cnn3c(NCCCn4ccnc4)cc(C)nc23)cc1,i,i
Cc1ccc(OCCCC(=O)Nc2nccs2)c(C)c1,i,i
SMILES,GluA2 TARP mod,GIRK2 activator
Cc1cccc(NC(=O)CC2SC(=O)N(CC(=O)c3ccccc3)C2=O)c1 (centres undefined),+!,i
O=C(CSc1ncc(S(=O)(=O)c2ccc(Br)cc2)c(=O)[nH]1)Nc1ccccc1F,+,·
CC1CCCCN1c1nc2c(S(=O)(=O)c3ccccc3)nnn2c2ccc(Cl)cc12 (centres undefined),+,i
COc1ccc(Cl)cc1-n1c(N)c(C(=O)NC2CCCC2)sc1=S,i,i
CC(C)(C)n1nc2c(c1-n1cccc1)CN(C(=O)c1cc3ccccc3oc1=O)C2,+,i
COC(=O)c1c(NC(=O)c2cc(C)no2)sc2c1CC(C)(C)NC2(C)C,·,i
CC(NC(=O)CCCc1nnc2c(=O)n(-c3ccc(Cl)cc3)ccn12)c1ccccc1 (centres undefined),i,·
CC(C)(C)n1nc2c(c1-n1cccc1)CN(C(=O)Cn1c(=O)oc3ccccc31)C2,i,i
CCCC(=O)Nc1ccccc1NC(=O)c1ccccc1OC,i,·
COc1cc(C)c(S(=O)(=O)NCCOc2ccc(-c3ccc(F)cc3)nn2)cc1C,+,i
COc1ccc(Br)c(C(=O)Nc2cccc(-c3cnc4n3CCC4)c2)c1,i,i
CS(=O)(=O)c1ccc(CC(=O)Nc2nc(-c3ccc(Oc4ccccc4)cc3)cs2)cc1,i,·
COc1ccccc1CCNC(=O)CC1CCCCN1S(=O)(=O)c1ccc(C)cc1 (centres undefined),+,·
O=C(NCC(O)(c1ccccc1)C(F)(F)F)c1cccc(C(F)(F)F)c1 (centres undefined),+,i
COc1ccc(S(=O)(=O)Nc2nc3ccccc3nc2NCCC2=CCCCC2)cc1,i,·
O=C(Nc1ccc2sccc2c1)c1ccno1,+,i
N#Cc1c(N)c(C(=O)c2cccc(Br)c2)n2ccccc12,i,i
O=C(NCC1CCN(C2CCCC2)CC1)c1ccccc1C(F)(F)F,i,·
CN(CCCC(N)=O)S(=O)(=O)c1ccc2c(c1)C(=O)c1ccccc1C2=O,+,·
CCOCCn1c(=O)c2c(nc(-n3nc(C)cc3C)n2Cc2ccc(F)cc2)n(C)c1=O,i,i
CC1CCN(C(=O)CNC(=O)c2c[nH]c3ccccc23)CC1,i,i
